Assay results reported in PubChem BioAssay (NCATS).
Inconclusive results are not listed. Active and inactive are the calls of the source. Unless noted, the call rests on the fitted dose curve; in most records, active means well fitted curve in the direction sought with a large enough effect; inconclusive means small, poorly fitted or top-dose-only effect, or another doubt; inactive means no such curve, though single readings can be large; an effect the other way counts as inactive or inconclusive.

What was measured:
[1] = molecular target: Cytochrome P450 2D6 (Homo sapiens) (UniProt P10635); assay: Cytochrome P450 family 2 subfamily D member 6 (CYP2D6) small molecule antagonists: luciferase biochemical (cell-free) qHTS assay (AID 1645840; active means well fitted curve in the direction sought with a large enough effect in the repeat runs; an effect the other way counts as inactive or inconclusive; further: nearly all actives have a fitted effect of over 55% in size; further: potency means the concentration at half of the fitted maximal effect)
Chain of Cytochrome P450 2D6 (Homo sapiens) (P10635 whole entry, looked up): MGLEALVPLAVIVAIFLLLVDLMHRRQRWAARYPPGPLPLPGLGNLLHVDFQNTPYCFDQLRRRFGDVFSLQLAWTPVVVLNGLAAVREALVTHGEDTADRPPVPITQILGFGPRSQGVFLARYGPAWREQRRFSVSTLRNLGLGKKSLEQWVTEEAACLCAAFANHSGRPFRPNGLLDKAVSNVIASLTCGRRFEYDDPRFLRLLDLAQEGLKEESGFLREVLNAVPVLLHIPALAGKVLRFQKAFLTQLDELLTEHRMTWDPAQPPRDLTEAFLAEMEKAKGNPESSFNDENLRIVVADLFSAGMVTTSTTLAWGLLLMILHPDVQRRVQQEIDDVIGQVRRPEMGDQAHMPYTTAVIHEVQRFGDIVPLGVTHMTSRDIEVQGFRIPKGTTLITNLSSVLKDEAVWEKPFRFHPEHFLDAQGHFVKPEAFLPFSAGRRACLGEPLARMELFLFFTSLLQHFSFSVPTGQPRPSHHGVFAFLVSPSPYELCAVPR
How it was run: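 P450-Glo luminescent screen: recombinant CYP2D6 enzyme–proluciferin substrate mix preincubated with compound 10 min at room temperature, then NADPH regeneration added for 1 h at room temperature. Detection reagent added for 20 min; luciferin light read as relative luminescence units.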

[2] = molecular target: Cytochrome P450 2C9 (Homo sapiens) (UniProt P11712); assay: Cytochrome P450 family 2 subfamily C member 9 (CYP2C9) small molecule antagonists: luciferase biochemical (cell-free) qHTS assay (AID 1645842; active means well fitted curve in the direction sought with a large enough effect in the repeat runs; an effect the other way counts as inactive or inconclusive; further: nearly all actives have a fitted effect of over 55% in size; further: potency means the concentration at half of the fitted maximal effect)
Chain of Cytochrome P450 2C9 (Homo sapiens) (P11712 whole entry, looked up): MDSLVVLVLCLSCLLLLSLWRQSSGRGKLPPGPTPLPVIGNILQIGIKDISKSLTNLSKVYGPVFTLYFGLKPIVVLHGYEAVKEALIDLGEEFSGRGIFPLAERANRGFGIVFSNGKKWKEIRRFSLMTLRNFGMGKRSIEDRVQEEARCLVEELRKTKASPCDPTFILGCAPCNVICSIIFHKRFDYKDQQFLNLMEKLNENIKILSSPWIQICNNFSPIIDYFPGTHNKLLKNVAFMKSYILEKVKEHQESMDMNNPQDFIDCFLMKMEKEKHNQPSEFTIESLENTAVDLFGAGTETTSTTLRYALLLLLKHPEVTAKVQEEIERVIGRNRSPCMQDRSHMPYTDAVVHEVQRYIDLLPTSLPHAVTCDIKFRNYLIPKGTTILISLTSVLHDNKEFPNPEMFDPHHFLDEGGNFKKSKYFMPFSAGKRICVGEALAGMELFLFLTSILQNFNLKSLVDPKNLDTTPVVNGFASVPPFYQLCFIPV
How it was run: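 Luminescence, after 20 min with luciferin detection reagent, reflected CYP2C9 turnover during a 1 h NADPH-driven reaction at 37C. Enzyme-substrate mix contained 0.4% bovine serum albumin and was preincubated with compound 10 min at room temperature.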

[3] = Viability counterscreen for antagonist of constitutive androstane receptor (CAR) against the NCATS DSHEA and TCM libraries (AID 1794837);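 further: compound exposure lasted 24 h before viability reading; 0% is about no effect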
How it was run: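 Viability was measured by CellTiter-Fluor fluorescence (405/540 nm, 1 hr) in HepG2-CYP2B6-hCAR cells. Cells were co-treated 24 hr with 48 uM CITCO (final), antagonist mode, and test substances.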

[4] = Viability counterscreen for agonist of constitutive androstane receptor (CAR) against the NCATS DSHEA and TCM libraries (AID 1794838); further: 0% is about no effect
How it was run: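 Cell viability, from CellTiter-Fluor fluorescence (405/540 nm), was scored after a 24 h, 37C exposure of HepG2 cells carrying CYP2B6 reporter and hCAR to test substances in presence of 0.75 uM PK11195.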

[5] = molecular target: Nuclear receptor subfamily 1 group I member 3 (Homo sapiens) (UniProt Q14994); assay: Primary qHTS for agonist of constitutive androstane receptor (CAR) against the NCATS DSHEA and TCM libraries (AID 1794839);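 further: HepG2 cells expressing human CAR with a CYP2B6 reporter plus PK11195 antagonist; 0% is about no effect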
Chain of Nuclear receptor subfamily 1 group I member 3 (Homo sapiens) (Q14994 whole entry, looked up): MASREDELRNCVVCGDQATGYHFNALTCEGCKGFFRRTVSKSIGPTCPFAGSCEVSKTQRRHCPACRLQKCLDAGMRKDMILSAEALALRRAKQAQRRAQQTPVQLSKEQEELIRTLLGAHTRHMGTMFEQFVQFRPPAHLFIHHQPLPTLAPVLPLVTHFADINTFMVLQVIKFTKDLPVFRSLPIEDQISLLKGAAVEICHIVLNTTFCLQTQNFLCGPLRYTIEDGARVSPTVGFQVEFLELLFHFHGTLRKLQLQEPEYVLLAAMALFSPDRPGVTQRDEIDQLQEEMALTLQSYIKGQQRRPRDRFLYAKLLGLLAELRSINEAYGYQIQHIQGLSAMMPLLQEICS
How it was run: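 Agonist mode in presence of hCAR antagonist PK11195 (0.75 µM final): test substances, 24 h, 37 °C, on HepG2-CYP2B6-hCAR cells. Same-well readouts: fluorescence viability, then ONE-Glo luminescence; CITCO as reference agonist.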

[6] = HepG2 viability counterscreen (readout 2: ATP content) against the NCATS DSHEA and TCM libraries (AID 1794840); further: 0% is about no effect
How it was run: (§1)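 Readout 1: cellular protease activity, GF-AFC substrate (25 uM final, 30 min, fluorescence 380/510 nm). Readout 2: ATP content by CellTiter-Glo luminescence after 30 min at RT. Both follow ~24 h exposure of HepG2 cells (1,000/well) to substances.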

[7] = HepG2 viability counterscreen (readout 1: protease activity) against the NCATS DSHEA and TCM libraries (AID 1794841);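 further: cells exposed to compounds for about 24 h before the protease read; 0% is about no effect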
How it was run: as §1

[8] = molecular target: Cytochrome P450 3A4 (Homo sapiens) (UniProt P08684); assay: qHTS for inhibitors of CYP3A4 against the NCATS DSHEA and TCM libraries (AID 1919971);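 further: on the % scale 0 is the no-effect control and ±100 the full control effect; inhibition lowers luminescence from luciferin made by CYP3A4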
Chain of Cytochrome P450 3A4 (Homo sapiens) (P08684 whole entry, looked up): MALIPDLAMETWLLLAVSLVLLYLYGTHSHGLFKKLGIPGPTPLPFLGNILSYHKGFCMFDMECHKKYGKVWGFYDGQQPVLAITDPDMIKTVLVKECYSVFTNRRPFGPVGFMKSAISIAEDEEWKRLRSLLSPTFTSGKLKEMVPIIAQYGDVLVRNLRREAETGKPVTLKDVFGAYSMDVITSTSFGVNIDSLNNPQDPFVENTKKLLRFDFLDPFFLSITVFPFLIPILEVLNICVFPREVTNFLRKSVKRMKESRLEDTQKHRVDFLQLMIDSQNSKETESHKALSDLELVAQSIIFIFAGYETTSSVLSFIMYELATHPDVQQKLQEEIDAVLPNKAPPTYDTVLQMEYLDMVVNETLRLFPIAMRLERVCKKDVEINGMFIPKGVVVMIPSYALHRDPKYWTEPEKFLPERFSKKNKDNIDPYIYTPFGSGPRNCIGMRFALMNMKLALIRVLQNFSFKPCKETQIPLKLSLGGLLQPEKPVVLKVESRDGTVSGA
How it was run: (§2)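 Luminescent P450-Glo readout. Enzyme plus pro-luciferin substrate in manufacturer buffer (typically 100 mM KPO4); 15 min RT preincubation; 1x NADPH regenerating system, 30-45 min RT in the dark; detection reagent 30 min.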

[9] = molecular target: Cytochrome P450 2D6 (Homo sapiens) (UniProt P10635); assay: qHTS for inhibitors of CYP2D6 against the NCATS DSHEA and TCM libraries (AID 1919972); further: on the % scale 0 is the no-effect control and ±100 the full control effect
How it was run: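 Steps: enzyme plus luciferin substrate dispensed; test substances pinned; 15 min RT; 1x NADPH regenerating solution added, 30–45 min RT protected from light; detection reagent, 30 min RT; luminescence measured. Minus-enzyme wells as background.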

[10] = molecular target: Cytochrome P450 2C9 (Homo sapiens) (UniProt P11712); assay: qHTS for inhibitors of CYP2C9 against the NCATS DSHEA and TCM libraries (AID 1919973);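 further: luminogenic pro-luciferin CYP2C9 substrate turned into luciferin with NADPH regeneration; series mostly up to about 34 µM; on the % scale 0 is the no-effect control and ±100 the full control effect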
How it was run: as §2

[11] = molecular target: Cytochrome P450 2C19 (Homo sapiens) (UniProt P33261); assay: qHTS for inhibitors of CYP2C19 against the NCATS DSHEA and TCM libraries (AID 1919974);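 further: luminescence from luciferin released by CYP2C19 oxidation of a pro-luciferin substrate; on the % scale 0 is the no-effect control and ±100 the full control effect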
How it was run: as §2

[12] = KB-3-1 P-gp reporter qHTS against the NCATS DSHEA and TCM libraries (AID 1919975); further: 0% is about no effect
How it was run: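 Cell viability by CellTiter-Glo luminescence following ~72 h compound exposure (concentration-response). Uses parental, non-P-gp-overexpressing KB-3-1 line, 500 cells/well in DMEM/10% FBS, attached ~4 h before dosing.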

[13] = molecular target: Cytochrome P450 1A2 (Homo sapiens) (UniProt P05177); assay: qHTS for inhibitors of CYPIA2 against the NCATS DSHEA and TCM libraries (AID 1919976);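 further: light from luciferin formed by CYP1A2 from a pro-luciferin substrate; series mostly up to about 37 µM; on the % scale 0 is the no-effect control and ±100 the full control effect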
Chain of Cytochrome P450 1A2 (Homo sapiens) (P05177 whole entry, looked up): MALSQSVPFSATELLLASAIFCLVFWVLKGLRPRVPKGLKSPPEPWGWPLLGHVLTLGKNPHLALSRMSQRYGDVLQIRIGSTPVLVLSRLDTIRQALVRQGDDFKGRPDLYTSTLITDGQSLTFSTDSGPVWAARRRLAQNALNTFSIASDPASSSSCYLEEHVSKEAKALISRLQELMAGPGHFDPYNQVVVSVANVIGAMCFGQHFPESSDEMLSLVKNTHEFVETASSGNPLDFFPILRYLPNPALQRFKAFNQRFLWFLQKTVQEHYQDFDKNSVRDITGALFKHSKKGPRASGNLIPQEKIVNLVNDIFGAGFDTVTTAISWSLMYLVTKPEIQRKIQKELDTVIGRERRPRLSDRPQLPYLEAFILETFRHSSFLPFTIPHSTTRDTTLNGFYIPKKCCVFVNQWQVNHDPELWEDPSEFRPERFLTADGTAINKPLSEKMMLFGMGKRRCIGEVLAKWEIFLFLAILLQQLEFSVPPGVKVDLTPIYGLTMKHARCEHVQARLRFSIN
How it was run: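 Human CYP1A2 with its pro-luciferin substrate in supplier buffer (typically 100 mM KPO4) was pre-incubated with compounds 15 min at RT. Reaction was started with 1x NADPH regeneration solution and run 30-45 min at RT in the dark, then luminescence was read after P450-Glo detection reagent (30 min RT).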

[14] = qHTS Counterscreen for compound interference against the NCATS DSHEA and TCM libraries (AID 1919978); details: firefly luciferase detection reagent interference, luminescence;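 further: compounds preincubated with 1 µM D-luciferin or buffer before detection reagent; % of control where 0% means no effect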
How it was run: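 With 1 uM D-luciferin or phosphate buffer only, compounds at final 19.5 nM–39.8 uM were incubated for 15 min at room temperature. Luciferase detection reagent was then added, and luminescence was measured after a further 30 min at room temperature.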

[15] = Dual reporter qHTS for agonist of Pregnane X Receptor (hPXR) against the NCATS DSHEA and TCM libraries: Fluorescence readout (AID 1920058); further: 0% is about no effect
How it was run: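 hPXR-Luc HepG2 cells (2000/well) in phenol red-free medium with charcoal-stripped FBS attached for 5 h, then were exposed to compounds for about 24 h at 37 °C. Viability was read by CellTiter-Fluor fluorescence (Ex/Em 405/540 nm) after 1 h.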

[16] = molecular target: Nuclear receptor subfamily 1 group I member 2 (Homo sapiens) (UniProt O75469); assay: Dual reporter qHTS for agonist of Pregnane X Receptor (hPXR) against the NCATS DSHEA and TCM libraries: Luminescence readout (AID 1920059); further: 0% is about no effect
Chain of Nuclear receptor subfamily 1 group I member 2 (Homo sapiens) (O75469 whole entry, looked up): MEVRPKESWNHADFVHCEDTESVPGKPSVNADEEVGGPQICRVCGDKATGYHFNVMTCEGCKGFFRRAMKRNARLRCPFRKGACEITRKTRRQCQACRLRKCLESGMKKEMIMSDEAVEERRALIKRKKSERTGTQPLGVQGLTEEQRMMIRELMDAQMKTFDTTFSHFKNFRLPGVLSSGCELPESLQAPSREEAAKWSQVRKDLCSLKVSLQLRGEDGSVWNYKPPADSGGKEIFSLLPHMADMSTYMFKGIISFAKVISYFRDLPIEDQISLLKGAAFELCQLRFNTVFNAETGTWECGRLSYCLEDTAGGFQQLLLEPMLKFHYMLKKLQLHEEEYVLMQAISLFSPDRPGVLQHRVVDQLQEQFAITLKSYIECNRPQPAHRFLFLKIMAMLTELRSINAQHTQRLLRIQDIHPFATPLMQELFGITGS
How it was run: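 Luminescent PXR reporter read (ONE-Glo) after a CellTiter-Fluor viability read, following 24 h, 37C treatment of HepG2 cells stably carrying hPXR-Luc.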

[17] = molecular target: Nuclear receptor subfamily 1 group I member 2 (Homo sapiens) (UniProt O75469); assay: Dual reporter qHTS for antagonist of Pregnane X Receptor (hPXR) against the NCATS DSHEA and TCM libraries: Luminescence Readout (AID 1920060); further: 0% is about no effect
How it was run: (§3)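 Rifampicin-stimulated (2 uM final) hPXR-luciferase HepG2 cells were treated for 24 h with DSNP/TCM substances. Viability came from CellTiter-Fluor fluorescence, reporter activity from ONE-Glo luminescence.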

[18] = Dual reporter qHTS for antagonist of Pregnane X Receptor (hPXR) against the NCATS DSHEA and TCM libraries: Fluorescence Readout (AID 1920061); further: 0% is about no effect
How it was run: as §3

[19] = molecular target: N-terminal Xaa-Pro-Lys N-methyltransferase 1 (Homo sapiens) (UniProt Q9BV86); assay: Confirmatory qHTS for Inhibitors of N-terminal methyltransferase 1 (NTMT1): MTaseGlo Assay (AID 1645874); further: potency means the concentration at half of the fitted maximal effect; nearly all actives have a fitted effect of over 65% in size
Chain of N-terminal Xaa-Pro-Lys N-methyltransferase 1 (Homo sapiens) (Q9BV86 whole entry, looked up): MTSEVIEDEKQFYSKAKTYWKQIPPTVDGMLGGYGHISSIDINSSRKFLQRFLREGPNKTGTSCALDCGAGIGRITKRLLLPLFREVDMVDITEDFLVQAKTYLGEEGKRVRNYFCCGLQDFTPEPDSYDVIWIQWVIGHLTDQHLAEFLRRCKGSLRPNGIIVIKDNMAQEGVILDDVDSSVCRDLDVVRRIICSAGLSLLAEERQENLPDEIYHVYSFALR
How it was run: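 Compounds are incubated with 125 nM NTMT1 and 100 uM SAM for 15 min before the SPKRIA peptide (1 uM) starts a 30 min room-temperature methylation. SAH is measured by coupled luciferase luminescence and curves fitted to a Hill equation.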

[20] = molecular target: Rap guanine nucleotide exchange factor 3 (Homo sapiens) (UniProt O95398); assay: Confirmatory qHTS for antagonist of cAMP-regulated guanine nucleotide exchange factor 3 (EPAC1) (AID 1645880); further: nearly all actives have a fitted effect of over 55% in size; further: potency means the concentration at half of the fitted maximal effect
Chain of Rap guanine nucleotide exchange factor 3 (Homo sapiens) (O95398 whole entry, looked up): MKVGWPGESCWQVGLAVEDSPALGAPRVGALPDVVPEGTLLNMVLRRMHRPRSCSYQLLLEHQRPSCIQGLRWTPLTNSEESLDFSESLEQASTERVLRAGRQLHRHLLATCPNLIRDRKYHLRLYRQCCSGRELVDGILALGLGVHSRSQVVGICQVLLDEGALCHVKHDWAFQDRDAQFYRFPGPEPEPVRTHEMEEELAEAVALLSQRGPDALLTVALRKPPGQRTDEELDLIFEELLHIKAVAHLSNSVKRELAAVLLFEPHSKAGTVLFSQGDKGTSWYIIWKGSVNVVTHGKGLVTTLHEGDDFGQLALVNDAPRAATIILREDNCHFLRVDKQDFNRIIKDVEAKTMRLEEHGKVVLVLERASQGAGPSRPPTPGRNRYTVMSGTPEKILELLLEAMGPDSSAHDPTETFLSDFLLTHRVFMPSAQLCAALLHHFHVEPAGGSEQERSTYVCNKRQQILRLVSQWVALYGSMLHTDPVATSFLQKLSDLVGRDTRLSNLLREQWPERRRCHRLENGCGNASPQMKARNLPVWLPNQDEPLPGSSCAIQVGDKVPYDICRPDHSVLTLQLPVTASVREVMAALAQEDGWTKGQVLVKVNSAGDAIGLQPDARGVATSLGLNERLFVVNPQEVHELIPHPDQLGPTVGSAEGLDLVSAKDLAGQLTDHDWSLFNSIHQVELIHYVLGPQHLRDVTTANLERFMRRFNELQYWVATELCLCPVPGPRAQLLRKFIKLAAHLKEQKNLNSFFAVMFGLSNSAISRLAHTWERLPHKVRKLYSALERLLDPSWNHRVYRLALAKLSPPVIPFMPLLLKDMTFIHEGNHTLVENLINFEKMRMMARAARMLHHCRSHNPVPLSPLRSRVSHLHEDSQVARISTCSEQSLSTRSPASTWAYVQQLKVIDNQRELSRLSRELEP
How it was run: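 Nucleotide exchange uses 100 nM EPAC1, 250 nM RAP1B-BODIPY-GDP and 50 uM GDP, with compounds in a concentration-titration series. After 5 min at room temperature, fluorescence (480 nm ex/540 nm em) is read every 5 min for 30 min. Data are normalized to control ATA and DMSO.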

[21] = molecular target: Rap guanine nucleotide exchange factor 3 (Homo sapiens) (UniProt O95398); assay: Confirmatory qHTS for agonist of cAMP-regulated guanine nucleotide exchange factor 3 (EPAC1) (AID 1645881);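 further: EPAC1 catalysed release of BODIPY-GDP from Rap1B seen as fluorescence loss; 100% = effect of cAMP agonist control; nearly all actives have a fitted effect of over 75% in size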
[22] = molecular target: Rap guanine nucleotide exchange factor 4 (Homo sapiens) (UniProt Q8WZA2); assay: Confirmatory qHTS for agonist of cAMP-regulated guanine nucleotide exchange factor 4 (EPAC2) (AID 1645884);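 further: nucleotide exchange releases bodipy-GDP from Rap1 and this lowers its fluorescence; on the % scale 0 is the no-effect control and ±100 the full control effect; nearly all actives have a fitted effect of over 65% in size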
Chain of Rap guanine nucleotide exchange factor 4 (Homo sapiens) (Q8WZA2 whole entry, looked up): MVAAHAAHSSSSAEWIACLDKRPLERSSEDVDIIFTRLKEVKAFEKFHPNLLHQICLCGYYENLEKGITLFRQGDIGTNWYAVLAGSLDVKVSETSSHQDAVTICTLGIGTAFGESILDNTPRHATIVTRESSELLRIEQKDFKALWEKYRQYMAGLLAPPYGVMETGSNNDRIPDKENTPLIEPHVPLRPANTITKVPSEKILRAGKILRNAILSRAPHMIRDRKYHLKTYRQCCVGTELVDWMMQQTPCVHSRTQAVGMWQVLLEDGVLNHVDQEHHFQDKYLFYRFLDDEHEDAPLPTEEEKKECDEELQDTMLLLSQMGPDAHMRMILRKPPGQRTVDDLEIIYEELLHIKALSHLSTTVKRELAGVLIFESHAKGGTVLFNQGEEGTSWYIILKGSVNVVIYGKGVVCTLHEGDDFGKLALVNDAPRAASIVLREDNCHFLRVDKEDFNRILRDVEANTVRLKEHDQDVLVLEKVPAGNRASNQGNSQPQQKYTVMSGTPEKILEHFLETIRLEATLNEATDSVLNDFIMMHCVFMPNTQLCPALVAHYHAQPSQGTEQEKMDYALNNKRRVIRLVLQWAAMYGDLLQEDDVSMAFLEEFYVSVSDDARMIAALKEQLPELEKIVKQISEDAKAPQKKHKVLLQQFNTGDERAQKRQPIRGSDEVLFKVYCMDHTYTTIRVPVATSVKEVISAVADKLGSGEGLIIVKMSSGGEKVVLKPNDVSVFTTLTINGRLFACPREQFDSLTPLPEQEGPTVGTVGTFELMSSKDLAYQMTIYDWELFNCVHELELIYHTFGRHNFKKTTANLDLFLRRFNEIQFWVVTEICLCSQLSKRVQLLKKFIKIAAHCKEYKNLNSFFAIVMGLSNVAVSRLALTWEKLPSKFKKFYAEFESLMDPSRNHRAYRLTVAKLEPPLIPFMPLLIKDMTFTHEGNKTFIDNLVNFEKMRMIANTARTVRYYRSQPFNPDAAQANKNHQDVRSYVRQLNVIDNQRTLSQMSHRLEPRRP

[23] = molecular target: Rap guanine nucleotide exchange factor 4 (Homo sapiens) (UniProt Q8WZA2); assay: Confirmatory qHTS for antagonist of cAMP-regulated guanine nucleotide exchange factor 4 (EPAC2) (AID 1645885); further: on the % scale 0 is the no-effect control and ±100 the full control effect; nearly all actives have a fitted effect of over 25% in size
[24] = molecular target: Rap guanine nucleotide exchange factor 3 (Homo sapiens) (UniProt O95398); assay: Counterscreen qHTS for antagonist of cAMP-regulated guanine nucleotide exchange factor 3 (EPAC1) (AID 1645888);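 further: fluorescence loss as bound BODIPY-GDP is released from Rap1B; % of control where 0% means no effect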
How it was run: (§4)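 Rap1B-BODIPY-GDP 250 nM + GDP 50 uM; cpds 7-pt, final 9.74 nM–152 uM (activator mode) or from 7.32 nM upwards (inhibitor mode); RT; FI 480/540 nm at 5 and 30 min, then ± cAMP, reread.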

[25] = molecular target: Rap guanine nucleotide exchange factor 3 (Homo sapiens) (UniProt O95398); assay: Counterscreen qHTS for agonist of cAMP-regulated guanine nucleotide exchange factor 3 (EPAC1) (AID 1645889); further: % of control where 0% means no effect; nearly all actives have a fitted effect of over 40% in size
How it was run: as §4

C=C(C)[C@H]1CC=C(C)CC1
inactive: Potency [1] | Potency [2] | outcome [3] | outcome [4] | outcome [5] | outcome [6] | outcome [7] | outcome [8] | outcome [9] | outcome [10] | outcome [11] | outcome [12] | outcome [13] | max response [14] -0.263% | outcome [15] | outcome [16] | outcome [17] | outcome [18]

O=C(Nc1cccc(Cl)c1)c1c(NC(=O)C(F)(F)F)sc2c1CCCC2
inactive: Potency [21] | Potency [22] | Potency [23] | Potency [24]
active: Potency [1] 4.46 µM | Potency [2] 0.354 µM | Potency [19] 5.4 µM | Potency [20] 37.9 µM

CC(CCC(=O)O)C1CC[C@H]2C3[C@H](O)C[C@@H]4C[C@H](O)CCC4(C)[C@H]3C[C@H](O)C12C (some centres undefined)
inactive: Potency [1] | Potency [2]

CCC(=O)N1CCc2cc(S(=O)(=O)NC(Cc3ccccc3)C(=O)NCc3cccc(OC)c3)ccc21 (centres undefined)
active: Potency [1] 12 µM | Potency [2] 12 µM

Cc1ccn2c(Nc3ccccc3C)c(-c3ccccn3)nc2c1
active: Potency [1] 19 µM | Potency [2] 0.952 µM

Cc1ccc(Cn2c(Cc3ccccc3)nc3ccccc32)cc1
inactive: Potency [20] | Potency [21] | Potency [23] | Potency [24] | Potency [25]
active: Potency [1] 10.7 µM | Potency [2] 13.5 µM
